A selection: hits, their analogues and other compounds. The true share with any hit is near 2.2%.
Mito fusion yeast – blocks mitochondrial division or promotes mitochondrial fusion; actives 0.23% (n = 320,000); AID 485298; Potency, µM (highest dose often 46.1 µM), usual class: activators; S. cerevisiae fusion-defective mutant growth rescue, CellTiterGlo 48 h; note: nearly all actives have a fitted effect of over 45% in size
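Luminescent cell viability in 1536-well qHTS format served as the measure of rescued growth in ts fusion-mutant S. cerevisiae cultured on non-fermentable YPEG for 48 hours at 37C.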
TDP-43 yeast inh – TDP-43 toxicity inhibition in yeast; TDP-43 expressing yeast growth rescue, BacTiter-Glo, 24 h; Potency, µM (titrated, usually from 46.1 µM), hits mostly activators; actives 1.8% (n = 410,000); AID 652104; note: nearly all actives have a fitted effect of over 50% in size
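Yeast expressing TDP-43 (pregrown in raffinose, seeded at OD600=0.02 in galactose medium) exposed to compounds 24 hr at 30 deg C. Growth read by BacTiter-Glo luminescence; rescue of toxicity appears as increased signal.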
aSyn yeast inh – alpha-synuclein toxicity inhibition in yeast; Potency, µM (titrated, usually from 46.1 µM), usual class: activators; Yeast expressing alpha-synuclein, growth rescue, BacTiter-Glo, 24 h; AID 652106; actives 0.14% (n = 370,000); note: nearly all actives have a fitted effect of over 65% in size
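Rescue of yeast growth: cells expressing toxic alpha-synuclein, induced in galactose at OD600 0.02, incubated with compound 24 h at 30 C. ATP luminescence quantified growth; inhibitors of toxicity appear as activators.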
Abeta rescue – restores growth of yeast expressing A-beta42 peptide; yeast expressing A-beta42, growth rescue, OD600, 48 h; response scale: 0% DMSO, 100% iron-clioquinol control; actives 0.063% (n = 410,000); Potency, µM (doses to about 46.1 µM), hits mostly activators; note: nearly all actives have a fitted effect of over 55% in size
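Yeast growth medium received pinned compounds, then yeast cells expressing toxic A-beta were added; plates incubated at 30 C for 48 hr. Growth read as absorbance at 600 nm, normalized to DMSO and equimolar FeCl3 plus clioquinol controls.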
FUS yeast rescue – rescues growth of FUS-expressing yeast | S. cerevisiae FUS-expressing, growth rescue, OD600, 24 h | Potency, µM (highest dose often 76.6 µM), actives largely listed as activators | actives 0.24% (n = 390,000); note: nearly all actives have a fitted effect of over 55% in size
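Quantitative HTS measuring growth restoration of FUS-toxic yeast. Galactose-induced cells (OD 0.005) were exposed 24hr at 30C to compounds at several concentrations, then absorbance at 600 nm was recorded.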
Large screens that a line does not name were inactive. Calls come from the whole dose curve; as a rule, active = well fitted curve in the direction sought with a large enough effect; inconclusive = small, poorly fitted or top-dose-only effect, or another doubt; inactive = no such curve, though single readings can be large; an effect the other way counts as inactive or inconclusive.

Cc1ccc(Cl)cc1Nc1nc2ccccc2c2nncn12	TDP-43 yeast inh inconclusive (no result: Mito fusion yeast, aSyn yeast inh)
Cc1ccc(C)c2[nH]c(=O)c(CN(CCN3CCCC3)C(=O)Nc3cccc(Cl)c3)cc12	Abeta rescue inconclusive, FUS yeast rescue 35.5µM
Cc1cccc(NC(=O)c2nc[nH]c2C(=O)N[C@@H](CC(C)C)C(=O)OC(C)(C)C)c1	Mito fusion yeast inconclusive, Abeta rescue 6.3µM
COc1ccc(C(CNC(=O)c2ccc(S(=O)(=O)Nc3ccc(F)cc3)cc2)N(C)C)cc1 (stereo not given)	none
CC(C)(C)OC(=O)n1ccc2ccc(-c3ccc4cc[nH]c4c3)cc21	none (no result: Mito fusion yeast, TDP-43 yeast inh, aSyn yeast inh, Abeta rescue)
Cc1ccc(C(=O)NCc2ccco2)cc1[N+](=O)[O-]	none
C#CCO[C@@H]1C[C@H](n2cnc3c(NC(=O)c4ccccc4)ncnc32)O[C@@H]1CO	none
CCN=c1scc(C)n1/N=C/c1cc(Br)c(O)c(Br)c1	TDP-43 yeast inh 3.2µM
CN(C(=O)c1ccc(NC(=O)Cc2ccc(NC(=O)C3CCN(C(=O)C4CCCCC4)CC3)cc2)cc1)C1CCCC1	FUS yeast rescue inconclusive (no result: Mito fusion yeast)
CCOc1ccccc1Nc1nc(-c2cccnc2)cs1	TDP-43 yeast inh 11.2µM
N/C(Cc1ccc(Cl)cc1Cl)=N\OC(=O)Cc1ccc(Cl)cc1	TDP-43 yeast inh 1.3µM
O=C(O)c1cncc(C#CCC2CCCCC2)c1	TDP-43 yeast inh 14µM
O=C(CCS(=O)(=O)c1cc(Br)cc2c1N(C(=O)C1CC1)CC2)NCc1ccc(Cl)cc1	FUS yeast rescue 28.2µM (no result: Mito fusion yeast, aSyn yeast inh)
COc1cc(-c2coc3c(C(=O)NC4CCCCC4)cccc23)ccc1O	TDP-43 yeast inh 35.5µM, FUS yeast rescue inconclusive (no result: Mito fusion yeast)
O=C(CSc1nnc(-c2cccs2)o1)c1cccc([N+](=O)[O-])c1	none (no result: Mito fusion yeast, TDP-43 yeast inh, aSyn yeast inh, Abeta rescue)
COc1cc2nc(N3CCCN(C)CC3)nc(Nc3ccncc3)c2cc1OC	none (no result: Mito fusion yeast, TDP-43 yeast inh, Abeta rescue, FUS yeast rescue)
CN(CC1COc2ccccc2O1)C(=O)CCNS(=O)(=O)c1ccc(F)c(Cl)c1 (stereo not given)	TDP-43 yeast inh 22µM, Abeta rescue inconclusive (no result: Mito fusion yeast)
CC1(C)CC(=O)C(Sc2ccc(Br)cc2)=C(O)C1	TDP-43 yeast inh 13µM
COc1ccc(C(=O)N2C=Cc3ccccc3C2C#N)cc1 (stereo not given)	TDP-43 yeast inh 16µM (no result: Mito fusion yeast)
COc1cccc(C(=O)Oc2ccc3ccc(O)cc3c2)c1	TDP-43 yeast inh 20µM
O=C(CCC1CCCCC1)NNC(=O)NC12CC3CC(CC(C3)C1)C2	Mito fusion yeast inconclusive, FUS yeast rescue 25µM
COc1cccc(C(=O)NNC(=O)c2ccc3ccccc3c2)c1	none (no result: Mito fusion yeast)
CNc1nc(-c2ccccc2)nc(-c2ccccc2)c1C#N	none
Cn1ccc2c(-c3cccc4ccccc34)cc3c(c21)C1CCC3O1 (stereo not given)	TDP-43 yeast inh 16µM, FUS yeast rescue inconclusive (no result: Mito fusion yeast)
C=CCc1cccc(/C=N/NC(=O)CNc2ccccc2OC)c1O	TDP-43 yeast inh 11.2µM
Cc1ccc(F)cc1NC(=O)N1CCNC(=O)C1CC(=O)Nc1cc(Cl)ccc1Cl (stereo not given)	none
O=C(Nc1ccc(Br)cc1Cl)c1ccc(OCC2CCCO2)cc1 (stereo not given)	TDP-43 yeast inh 18µM (no result: Mito fusion yeast)
CC(C(=O)NC1CCCCC1)N1CCN(S(=O)(=O)c2cccs2)CC1 (stereo not given)	none
CCOC(CC(=O)NNC(=O)c1c(-c2ccccc2Cl)noc1C)OCC	none
O=C(C[n+]1cccc(Br)c1)c1ccc(-c2ccccc2)cc1	TDP-43 yeast inh 1.6µM
COc1ccc2cc3cc(C(=O)N(C)C4CCCCC4)oc3nc2c1	TDP-43 yeast inh 18µM
CC1CCCCC1Nc1nc2ccc(Cl)cc2n2cnnc12 (stereo not given)	TDP-43 yeast inh 12.6µM
COC(=O)[C@]12C[C@H](CC(=O)NCC34CC5CC(CC(C5)C3)C4)C(=O)N(CCC3=CCCCC3)C1=C[C@H](C1CCCC1)O[C@@H]2C	none (no result: Mito fusion yeast, TDP-43 yeast inh, aSyn yeast inh, Abeta rescue)
COc1ccc(-c2cc3c(c4c2ccn4C)C2CCC3O2)cn1 (stereo not given)	TDP-43 yeast inh 13µM, aSyn yeast inh inconclusive (no result: Mito fusion yeast)
COc1ccc(C2C(C(=O)Nc3ccccc3)=C(C)Nc3nc(-c4ccc(Cl)cc4)nn32)cc1 (stereo not given)	none (no result: Mito fusion yeast, aSyn yeast inh)
COCCN(Cc1cn(C)nc1-c1ccccc1F)C(C)C	Mito fusion yeast 5.6µM
CCn1c(=O)c(C(=O)NCCc2ccccc2)c(O)c2ccccc21	none
Cc1ccc(S(=O)(=O)N2CN(Cc3ccco3)c3nc4ccccc4nc32)cc1	none
COC(=O)C1CN(C2CC2)CCS(=O)(=O)N1Cc1cn(Cc2ccccc2)nn1 (stereo not given)	none (no result: Mito fusion yeast, TDP-43 yeast inh, aSyn yeast inh, Abeta rescue)
Cc1ccc(S(=O)(=O)N[C@@H](Cc2ccccc2)C(=O)CCl)cc1	TDP-43 yeast inh 3.2µM
COc1ccc(C(C#N)=Cc2cccc(OC)c2OC)cc1	TDP-43 yeast inh 18µM (no result: Mito fusion yeast)
Cc1sc2ncnc(SCC(=O)N3c4ccccc4Sc4ccc(Cl)cc43)c2c1C	none (no result: FUS yeast rescue)
CN1C(=O)N(CC(=O)NCc2ccc(Cl)cc2Cl)C(=O)C12CCCCC2	none
Clc1cccc(CNc2ccn3nc(-c4ccccc4)cc3n2)c1	TDP-43 yeast inh 13µM, aSyn yeast inh inconclusive, Abeta rescue inconclusive (no result: Mito fusion yeast)
C=CCOC(=O)C1=C(C)NC(=O)NC1c1cc2c(cc1Br)OCO2 (stereo not given)	none
Oc1c(C(Nc2nc3ccccc3s2)c2ccco2)ccc2cccnc12 (stereo not given)	TDP-43 yeast inh 20µM (no result: FUS yeast rescue)
Cc1ccccc1C1C(C#N)=C2N=C(N)c3c(sc4c3CCCCC4)N2C2=C1C(=O)CC(C)(C)C2 (stereo not given)	FUS yeast rescue 28µM
Clc1ccc(-c2cc3nc(NCc4cccc(Cl)c4)ccn3n2)cc1	TDP-43 yeast inh 35µM (no result: Mito fusion yeast)
Cc1c(N/N=C(\C#N)C(=O)c2ccccc2)c(=O)n(-c2ccccc2)n1C	Abeta rescue inconclusive
CCN1C(=O)[C@H]2[C@@H](c3ccc(-c4ccc(OC)cc4)cc3)N3CCC[C@@]3(C(=O)OC)[C@H]2C1=O	TDP-43 yeast inh inconclusive, FUS yeast rescue 28µM
CC1CCCN(c2ccc(C(=O)NCc3ccco3)cc2[N+](=O)[O-])C1 (stereo not given)	Mito fusion yeast inconclusive, TDP-43 yeast inh 14µM
Cn1c(-c2ccccc2)c(C(=O)CCl)c2ccccc21	TDP-43 yeast inh 18µM
COc1cc(OC)cc(C(=O)N2CCN(c3ccccc3F)CC2)c1	TDP-43 yeast inh inconclusive
O=C(Nc1ccccc1)c1cc(C2CCCN(C(=O)C/C=C/c3ccccc3)C2)on1 (stereo not given)	TDP-43 yeast inh 22µM, FUS yeast rescue inconclusive (no result: Mito fusion yeast)
C[C@H](NC(=O)c1ncn2c1C(=O)N(C)CC2)C(=O)OC(C)(C)C	none (no result: Mito fusion yeast)
CCc1ccc(NC(=O)c2cc(C(C)=O)n3ccccc23)cc1	TDP-43 yeast inh 11µM (no result: Mito fusion yeast, aSyn yeast inh)
CC(C)(C)NC(=O)C12CC3CC(CC(Cl)(C3)C1)C2	none
O=C(OCc1ccc([N+](=O)[O-])cc1)C1CCN(S(=O)(=O)c2ccccc2)CC1	TDP-43 yeast inh 10µM
CC(=O)Nc1ccc(Nc2cc(C)nc3c(-c4ccccc4)cnn23)cc1	Mito fusion yeast 14µM, TDP-43 yeast inh inconclusive
